Results published in PubChem BioAssay AID1159580 (chemical genetic matrix, 2015).
Screen size: about 5,500 compounds; about 2,000 (36%) were called active. Another 18% or so got no clear call; they are omitted. Rule as the data show it: active = normalized growth mostly below about 0.91 (no sharp cut-off); inconclusive = no clear call, values can overlap the other calls; inactive = mostly above about 0.92. This is one part of the list.

Test: chemical genetic growth profiling, strain panel (AID 1159580);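 also: tested at 20 µM; growth read once vehicle control cultures reached saturation at 30 °C; 1 = growth at the plate median or of vehicle wells; lower values mean less growth of the strain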
Conditions: growth OD

Measured: normalized growth

CSc1nc(N)nc(C(C)(C)C)n1
inactive: S. cerevisiae deletion strains, locus YAL013W, strain DEP1, active compounds read low 1.01 | S. cerevisiae deletion strains, locus YBR229C, strain ROT2, active compounds read low 1 | S. cerevisiae deletion strains, locus YCL061C, strain MRC1, active compounds read low 0.993 | S. cerevisiae deletion strains, locus YDL101C, strain DUN1, active compounds read low 0.976 | S. cerevisiae deletion strains, locus YDL134C, strain PPH21, active compounds read low 1.01 | S. cerevisiae deletion strains, locus YDR150W, strain NUM1, active compounds read low 0.978 | S. cerevisiae deletion strains, locus YEL061C, strain CIN8, active compounds read low 1.02 | S. cerevisiae deletion strains, locus YGR078C, strain PAC10, active compounds read low 1.01 | S. cerevisiae deletion strains, locus YHR030C, strain SLT2, active compounds read low 0.974 | S. cerevisiae deletion strains, locus YHR087W, strain rtc3, active compounds read low 1 | S. cerevisiae deletion strains, locus YJL187C, strain SWE1, active compounds read low 1.02 | S. cerevisiae deletion strains, locus YJR043C, strain POL32, active compounds read low 1.01 | S. cerevisiae deletion strains, locus YJR075W, strain HOC1, active compounds read low 0.978 | S. cerevisiae deletion strains, locus YLR039C, strain RIC1, active compounds read low 1.01 | S. cerevisiae deletion strains, locus YLR058C, strain SHM2 (second series), active compounds read low 1.02 | S. cerevisiae deletion strains, locus YLR085C, strain ARP6, active compounds read low 1.03 | S. cerevisiae deletion strains, locus YLR262C, strain YPT6, active compounds read low 1.01 | S. cerevisiae deletion strains, locus YML094W, strain GIM5, active compounds read low 0.981 | S. cerevisiae deletion strains, locus YMR219W, strain ESC1, active compounds read low 1.02 | S. cerevisiae deletion strains, locus YMR263W, strain SAP30, active compounds read low 0.991 | S. cerevisiae deletion strains, locus YNL128W, strain TEP1, active compounds read low 1.02 | S. cerevisiae deletion strains, locus YNL153C, strain GIM3, active compounds read low 0.982 | S. cerevisiae deletion strains, locus YNL298W, strain CLA4 (second series), active compounds read low 1.03 | S. cerevisiae deletion strains, locus YNL322C, strain KRE1, active compounds read low 1 | S. cerevisiae deletion strains, locus YNR030W, strain Alg12, active compounds read low 1 | S. cerevisiae deletion strains, locus YOL006C, strain TOP1, active compounds read low 0.968 | S. cerevisiae deletion strains, locus YPL055C, strain LGE1, active compounds read low 0.989 | S. cerevisiae deletion strains, locus YPL241C, strain CIN2, active compounds read low 1.11 | S. cerevisiae deletion strains, locus YPR135W, strain CTF4, active compounds read low 0.951 | S. cerevisiae strains, strain wild type, active compounds read low 1.02
